The list is not random: actives were taken first. Their share in the collection is about 3.3%.
Vaccinia Venus – vaccinia inhibition (Venus reporter); 330,000 tested, 0.46% active; Potency, µM (top dose mostly 36.5 µM), for the others: top-dose activity change, negative = inhibition, actives largely listed as inhibitors; Vaccinia virus Venus reporter expression, fluorescence; calls by dose curve; tested in A549 cells; note: nearly all actives have a fitted effect of over 30% in size
VACV mCherry inh – vaccinia inhibition (mCherry reporter). Potency, µM (doses to about 36.5 µM), inactives show at the highest dose activity change, negative = inhibition, usual class: inhibitors. 310,000 tested, 0.63% active. Vaccinia virus mCherry reporter infection, fluorescence; calls by dose curve; tested in A549 cells; note: nearly all actives have a fitted effect of over 35% in size
HCV inh – blocks hepatitis C virus. Huh7.5.1 HCVcc-Cre infection, luciferase reporter, 44 h. Potency, µM (doses to about 41.8 µM), without a hit: at the highest dose activity change, negative = inhibition, most hits filed as inhibitors. 340,000 tested, 3.4% active. AID 651820; active = well fitted inhibition curve with a large enough effect; inconclusive = small, poorly fitted or top-dose-only effect, or another doubt; inactive = no such curve, though single readings can be large or run the other way
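HCVcc-Cre virus at an moi near 0.5 was added right after compound to cells cultured 4 h from seeding (1,000 cells/well). Luciferase activity was determined 44 h later, 15 min after substrate addition at RT.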
Numbers without * were called inactive; i = inactive; ? = inconclusive; / = not tested or not shown; [ ] = dose if it differs, or a comment. % is set by controls: 0 for no effect and ±100 for the full control effect; potency is the fitted concentration of half-maximal effect.

SMILES	Vaccinia Venus	VACV mCherry inh	HCV inh
COCC1CCCN(Cc2ccc3c(c2)CN(C(=O)c2ccc(OC)nc2OC)CCO3)C1 (stereo not drawn)	6%	-7%	/
CCCCNC(=S)NCC(c1ccccc1)c1c[nH]c2ccccc12 (stereo not drawn)	-13%	-15%	?
CCc1ccc(CNC(=O)c2cnc(N3CCCCC3)c3ccccc23)cc1	-7%	1%	/
CC(=O)Nc1ccc(S(=O)(=O)NCCC(=O)OCC(=O)N2CCN(C(=O)c3ccco3)CC2)cc1	-7%	-14%	10%
Cc1cc(C)nc(S[C@H]2C[C@@H](C(=O)N3CCN(c4ccccc4F)CC3)N(Cc3ccccc3F)C2)n1	0%	-8%	/
O=C(O)c1ccc(NC(=O)c2cccc(S(=O)(=O)Nc3ccc(C(=O)O)cc3)c2)cc1	/	/	12%
COc1ccc([C@@H]2C[C@H]3CN(c4ccccc4)C(=O)[C@]34CCCN24)c(OC)c1OC	/	/	24%
O=C(O)c1ccccc1-c1ccc(/C=C2\SC(=O)N(c3ccccc3)C2=O)o1	/	/	4%
CS(=O)(=O)c1sc2nc(-c3cccs3)cc(-c3ccccc3)c2c1N	-1%	-13%	8.9µM*
CCNC(=S)NNC(=O)c1ccccn1	?	?	-9%
O=C(NCC1CCCO1)C(=Cc1cccc([N+](=O)[O-])c1)C(=O)NCC1CCCO1 (stereo not drawn)	?	13µM*	?
COC(=O)/C=C/c1cc(F)ccc1S(=O)(=O)Nc1ccccc1	-21%	-4%	/
Cc1noc(C)c1S(=O)(=O)N1CCCC(C(=O)N2CCN(C3CCCCC3)CC2)C1 (stereo not drawn)	-11%	-21%	-11%
COc1ccc(OC)c(NC(=O)c2cccc(Cn3cc(Br)c([N+](=O)[O-])n3)c2)c1	?	-26%	?
COc1ccc(Nc2nc3cc(Cl)c(Cl)cc3n3cnnc23)cc1Cl	-6%	-14%	/
CN1C(=O)N(CC(=O)N2CCN(S(=O)(=O)c3ccc4c(c3)CCC4)CC2)C(=O)C12CCCCC2	-1%	-12%	24%
CC(C)N(Cc1nc(-c2ccccc2)no1)C(=O)c1ccc([N+](=O)[O-])cc1	-21%	-12%	22µM*
CC1=C(C)/C(=N\OS(=O)(=O)c2ccc(C)cc2)C=CC1=O	-15%	-8%	?
COc1ccc(Sc2ccc(-c3nc4cnccn4c3NC3CCCCC3)cc2OC)cc1	11µM*	?	-9%
Cc1cccc(NC(=O)CN(CC2CCCO2)C(=O)c2ccc(S(C)(=O)=O)cc2)c1C (stereo not drawn)	-7%	i	9%
C[C@H](N)C(=O)N[C@@H](C)C(=O)N[C@@H](Cc1ccccc1)C(=O)CCl	-11%[60.7 µM]	-3%[60.7 µM]	/
Nc1nnc(Cc2cccc(Br)c2)s1	-4%	-9%	18%
CCOC(=O)c1c(C=O)c(C)n(Cc2ccc(Cl)cc2)c1C	/	/	8.9µM*
Cc1cccc(CNC(=O)C2CCC(=O)N(C3CCCCCC3)C2)c1 (stereo not drawn)	/	/	-6%
CC(C)OCc1cc(CN2CCN(c3ccccc3)CC2)c(O)c2ncccc12	?	11µM*	/
SMILES	Vaccinia Venus	VACV mCherry inh	HCV inh
Cc1ccc(CNc2nc(-c3cccnc3)nc3ccccc23)cc1	-22%	?	?
COc1cc(/C=N/NC(=O)/C(=C/c2ccccc2)CCO)ccc1O	-11%	-13%	38%
Cc1cc(C)nc(Sc2c(C)nn(-c3ccccc3)c2C)n1	-9%	/	-20%
FC(F)(F)c1cc(-c2cccs2)nc(-n2cc(Br)cn2)n1	/	/	11µM*
Cc1ccc2[nH]c(=O)c(CN(CCCO)Cc3nnnn3Cc3ccccc3)cc2c1	-23%	-4%	/
C=CCOC(=O)C1=C(C)NC(C)=C(C(=O)OCC=C)C1c1ccco1	/	/	11µM*
CCc1ccc2oc(-c3cc(NC(=O)COc4ccc(C)cc4)ccc3O)nc2c1	?	-17%	/
CCN(Cc1ccccc1)S(=O)(=O)c1ccc(C(=O)N2CCN(c3nc4ccccc4s3)CC2)cc1	-23%	-22%	10µM*
Cc1ccc(-n2nnnc2-c2cnc3ccc(Cl)cc3c2-c2ccccc2)cc1	/	/	10µM*
Cc1nc(C)c(CC(=O)N2CCOc3ccc(CN4CCN(c5ccccn5)CC4)cc3C2)s1	-27%	?	/
CC1Cc2cc(-c3csc(NC(=O)Cc4cccs4)n3)ccc2N1S(C)(=O)=O (stereo not drawn)	?	?	6.3µM*
Cc1cc(C(=O)NC2CC(C)(C)Cc3c2cnn3-c2ccccc2)n(C)n1 (stereo not drawn)	-7%	i	-15%
NC(=O)c1ccc(NC(=O)c2cccc3c2OCCCO3)cc1	-1%[7.34 µM]	-10%[7.34 µM]	7%
COCCN1CCN(C(=O)c2cnn(-c3nccc(-c4cc5ccccc5o4)n3)c2C2CC2)CC1	-9%	-26%	/
COc1cc(OC)cc(C(=O)Nc2ccc(NC(=O)c3ccco3)c(C)c2)c1	-10%	-23%	?
CC(C)Cn1[nH]c2c3c(ccc2c1=O)C(=O)c1ccccc1C3=O	-27%	/	11µM*
COc1ccc(-c2sc3ccc(N4CCOCC4)cc3c2C#Cc2ccsc2)cc1	-19%	?	?

Assay outcomes from PubChem BioAssay.
